From PubChem BioAssay (EPA / NIEHS) come the findings set out here.

Experiment [1] concerns the target Oxysterols receptor LXR-beta (Homo sapiens) (UniProt P55055). Kind of experiment: ATG_LXRb_TRANS: Attagene TRANS-FACTORIAL HepG2 Assay for human Liver X Receptor beta (LXRb) (AID 2282981). As to conditions: HepG2 Attagene TRANS GAL4-LXRb reporter, mRNA. In a few lines: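 Readout: fluorescent reporter mRNA fragments resolved by capillary electrophoresis after RT-PCR. System: transiently transfected human HepG2, exogenous LXRb-Gal4 chimera driving GAL4-UAS reporter, 24 h dosing. Activity fitted upward against DMSO baseline.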

For experiment [2], the target named is Hepatocyte nuclear factor 4-alpha (Homo sapiens) (UniProt P41235). Kind of experiment: ATG_HNF4a_TRANS: Attagene TRANS-FACTORIAL HepG2 Assay for human Hepatocyte Nuclear Factor 4 alpha (HNF4a) (AID 2282982). The conditions noted are these: HepG2 HNF4a transactivation reporter, mRNA readout. In a few lines:
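Transient MRTU transfection of HepG2, 24 h dosing. Readout: reporter mRNA via RT-PCR + capillary electrophoresis, fluorescence; activity fit upward relative to DMSO control.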

Experiment [3] deals with Transcriptional activator Myb (Homo sapiens) (UniProt P10242). Kind of experiment: ATG_Myb_CIS: Attagene CIS-FACTORIAL HepG2 Assay for human Myeloblastosis (Myb) Proto-Oncogene Transcription Factor (AID 2282986; active = hit-call score of the fitted dose curve at least 0.9, where 1 is the maximum; inactive = score below 0.9). As to conditions: HepG2 Attagene CIS-FACTORIAL Myb reporter transcription; actives raise or lower the signal. In a few lines:
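In this HepG2 transient-transfection format, cis-regulated reporter mRNA is quantified 24 h post-dosing by RT-PCR with capillary electrophoresis, fitted bidirectionally to DMSO baseline.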

In experiment [4] the target is Nuclear respiratory factor 1 (Homo sapiens) (UniProt Q16656). Kind of experiment: ATG_NRF1_CIS: Attagene CIS-FACTORIAL HepG2 Assay for human Nuclear Respiratory Factor 1 (NRF1) Orphan Gene (AID 2282987; active = hit-call score of the fitted dose curve at least 0.9, where 1 is the maximum; inactive = score below 0.9). As to conditions: HepG2 NRF1 cis-element reporter, Attagene multiplex; actives raise or lower the signal. In a few lines: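 Using DMSO as baseline, gain- or loss-of-signal was fitted for reporter mRNA levels in HepG2 cells transiently transfected with cis-regulated reporter units. Samples were taken 24 h after dosing and read by RT-PCR with capillary electrophoresis.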

In experiment [5] the target is Nuclear receptor subfamily 4 group A member 2 (Homo sapiens) (UniProt P43354). Kind of experiment: ATG_NURR1_TRANS: Attagene TRANS-FACTORIAL HepG2 Assay for human Nuclear Receptor Related Protein 1 (NURR1) (AID 2282985). As to conditions: HepG2 Attagene TRANS reporter, mRNA readout. In a few lines: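 Read-out: reporter mRNA induction by RT-PCR plus capillary electrophoresis with fluorescence detection, after 24 h dosing of transfected HepG2 cells. Exogenous NR-Gal4 chimera activity drives GAL4-UAS reporter; activity fitted upward versus DMSO.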

The nature of experiment [6]: ATG_M_06_TRANS: Attagene TRANS-FACTORIAL HepG2 Assay for M06 Transcription Factor (Internal Marker) (AID 2282983).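 Also: reporter transcript level by RT-PCR then capillary electrophoresis fluorescence.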 As to conditions: HepG2 Attagene TRANS M06 internal marker reporter. In a few lines:
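Multi-reporter-transfected HepG2, 24 h treatment; reporter transcripts quantified via RT-PCR, primer-extension labelling and CE. DMSO-normalized gain-of-signal fit.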

A short description of experiment [7]: ATG_M_32_TRANS: Attagene TRANS-FACTORIAL HepG2 Assay for M32 Transcription Factor (Internal Marker) (AID 2282984).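 Also: transcript level of a background control reporter unit measured by RT-PCR and capillary electrophoresis.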 As to conditions: HepG2 Attagene TRANS M32 internal marker reporter. In a few lines: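 Read-out: fluorescent reporter cDNA fragments resolved by capillary electrophoresis after RT-PCR of total RNA. Transfected HepG2 cells were exposed to chemical for 24 h. Activity scored in the positive direction relative to DMSO.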

Results filed as inconclusive are left out. The source made the active and inactive calls. The calls were made as follows, unless noted: active = hit-call score of the fitted dose curve at least 0.9, where 1 is the maximum; inconclusive = response in the unintended direction; inactive = score below 0.9.

Oxysterols receptor LXR-beta (Homo sapiens), sequence (P55055 whole entry, looked up, the tested form may be a part): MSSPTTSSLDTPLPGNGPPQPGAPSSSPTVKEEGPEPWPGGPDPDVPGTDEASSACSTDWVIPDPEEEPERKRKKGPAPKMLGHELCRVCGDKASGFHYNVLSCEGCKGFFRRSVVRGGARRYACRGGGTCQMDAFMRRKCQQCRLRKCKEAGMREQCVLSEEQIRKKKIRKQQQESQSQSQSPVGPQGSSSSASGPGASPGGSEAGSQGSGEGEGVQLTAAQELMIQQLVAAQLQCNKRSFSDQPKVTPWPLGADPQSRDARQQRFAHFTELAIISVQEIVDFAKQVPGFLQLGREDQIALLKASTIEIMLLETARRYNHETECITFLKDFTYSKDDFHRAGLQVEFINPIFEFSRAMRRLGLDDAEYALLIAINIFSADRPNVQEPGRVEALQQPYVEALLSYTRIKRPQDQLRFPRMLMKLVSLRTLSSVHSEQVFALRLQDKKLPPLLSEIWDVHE
Transcriptional activator Myb (Homo sapiens), sequence (P10242 whole entry, looked up): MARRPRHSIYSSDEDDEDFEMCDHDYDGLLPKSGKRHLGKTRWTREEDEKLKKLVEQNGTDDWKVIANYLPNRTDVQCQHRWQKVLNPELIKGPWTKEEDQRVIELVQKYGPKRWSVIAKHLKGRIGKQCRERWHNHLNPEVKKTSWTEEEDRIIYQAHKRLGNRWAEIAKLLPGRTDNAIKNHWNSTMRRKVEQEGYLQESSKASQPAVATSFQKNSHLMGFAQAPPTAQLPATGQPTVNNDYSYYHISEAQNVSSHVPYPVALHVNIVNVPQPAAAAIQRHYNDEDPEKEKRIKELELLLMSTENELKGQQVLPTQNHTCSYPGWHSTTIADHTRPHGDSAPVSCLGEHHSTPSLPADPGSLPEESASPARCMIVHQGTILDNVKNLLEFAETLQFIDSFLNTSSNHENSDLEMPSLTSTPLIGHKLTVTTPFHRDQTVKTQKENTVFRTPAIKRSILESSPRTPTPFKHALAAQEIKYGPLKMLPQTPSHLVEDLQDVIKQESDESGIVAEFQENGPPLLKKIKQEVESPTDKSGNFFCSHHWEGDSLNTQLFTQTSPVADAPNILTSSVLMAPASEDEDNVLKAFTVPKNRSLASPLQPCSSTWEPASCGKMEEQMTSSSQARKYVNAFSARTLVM
Nuclear respiratory factor 1 (Homo sapiens), sequence (Q16656 whole entry, looked up): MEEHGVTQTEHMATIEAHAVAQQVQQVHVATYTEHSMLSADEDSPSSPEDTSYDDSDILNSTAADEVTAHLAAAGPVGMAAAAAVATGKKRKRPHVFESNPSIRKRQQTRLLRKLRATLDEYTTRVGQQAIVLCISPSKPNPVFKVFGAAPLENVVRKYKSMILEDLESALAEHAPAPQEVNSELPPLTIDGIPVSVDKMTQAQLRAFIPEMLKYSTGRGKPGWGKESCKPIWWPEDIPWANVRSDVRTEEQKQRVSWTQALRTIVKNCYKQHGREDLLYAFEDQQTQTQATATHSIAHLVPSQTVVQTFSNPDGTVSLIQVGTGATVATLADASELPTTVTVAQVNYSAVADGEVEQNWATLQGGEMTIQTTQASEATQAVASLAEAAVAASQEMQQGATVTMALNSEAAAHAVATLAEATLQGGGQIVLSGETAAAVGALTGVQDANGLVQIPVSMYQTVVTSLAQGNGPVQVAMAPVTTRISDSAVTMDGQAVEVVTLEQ
Hepatocyte nuclear factor 4-alpha (Homo sapiens), sequence (P41235 whole entry, looked up): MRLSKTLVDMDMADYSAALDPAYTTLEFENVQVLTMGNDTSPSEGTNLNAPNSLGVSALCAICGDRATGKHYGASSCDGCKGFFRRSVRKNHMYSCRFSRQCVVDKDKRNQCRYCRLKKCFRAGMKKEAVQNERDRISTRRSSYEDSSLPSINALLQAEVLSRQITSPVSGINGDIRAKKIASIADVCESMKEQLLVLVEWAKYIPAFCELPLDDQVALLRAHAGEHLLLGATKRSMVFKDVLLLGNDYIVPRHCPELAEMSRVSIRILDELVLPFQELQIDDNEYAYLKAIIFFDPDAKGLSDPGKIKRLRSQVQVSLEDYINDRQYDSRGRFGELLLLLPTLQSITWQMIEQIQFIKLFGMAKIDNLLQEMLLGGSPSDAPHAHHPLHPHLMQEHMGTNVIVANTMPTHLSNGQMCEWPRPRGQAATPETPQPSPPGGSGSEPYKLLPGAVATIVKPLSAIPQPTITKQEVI
Nuclear receptor subfamily 4 group A member 2 (Homo sapiens), sequence (P43354 whole entry, looked up, the tested form may be a part): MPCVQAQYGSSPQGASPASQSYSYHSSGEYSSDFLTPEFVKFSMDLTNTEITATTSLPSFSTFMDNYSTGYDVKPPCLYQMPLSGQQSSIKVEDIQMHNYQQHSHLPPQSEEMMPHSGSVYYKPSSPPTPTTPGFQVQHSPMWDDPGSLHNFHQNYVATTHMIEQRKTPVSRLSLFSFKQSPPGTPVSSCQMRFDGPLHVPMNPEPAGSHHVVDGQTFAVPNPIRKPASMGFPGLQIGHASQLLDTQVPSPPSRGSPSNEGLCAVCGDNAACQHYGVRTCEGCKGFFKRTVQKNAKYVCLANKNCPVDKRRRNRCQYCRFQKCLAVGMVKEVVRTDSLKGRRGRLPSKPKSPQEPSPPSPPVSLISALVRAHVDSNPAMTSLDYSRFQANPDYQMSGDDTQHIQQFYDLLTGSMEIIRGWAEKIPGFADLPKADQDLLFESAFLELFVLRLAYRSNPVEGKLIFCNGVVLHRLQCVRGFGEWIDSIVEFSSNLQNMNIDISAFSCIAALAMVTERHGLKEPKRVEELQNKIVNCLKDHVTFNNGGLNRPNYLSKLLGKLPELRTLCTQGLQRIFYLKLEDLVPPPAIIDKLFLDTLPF

In the case of `O=C1OC(=O)c2cc(Oc3ccc4c(c3)C(=O)OC4=O)ccc21`, the call in experiment [1], in experiment [2], in experiment [3] and in experiment [4] was inactive.
In the case of `CC(C)=CCC[C@H](C)CCO`, the result in experiment [1], in experiment [2], in experiment [5], in experiment [3] and in experiment [4] was inactive.
`C=C(C)[C@H]1CC=C(C)CC1`: the molecule was classed as inactive in experiment [1], in experiment [6], in experiment [5] and in experiment [4].
Consider `O=C(C(Cl)Cl)N1CCOC12CCCCC2`, for which the molecule was called inactive in experiment [1], in experiment [2], in experiment [7] and in experiment [4].
`Cc1ccc2oc(=O)ccc2c1`: the result in experiment [1], in experiment [2], in experiment [7], in experiment [5], in experiment [3] and in experiment [4] was inactive.
In general, AC50 refers to the midpoint of the concentration-response curve, whichever way the signal moves. Take `CCCCC/C=C\C/C=C\CCCCCCCC(=O)OC`: the molecule was called inactive in experiment [2], in experiment [6], in experiment [7] and in experiment [5]. The concentration at half-maximal activity (AC50) in experiment [3] was 162 µM (active); in experiment [4], 171 µM (active).
With `C=CC(C)(C)C`, the result in experiment [7], in experiment [3] and in experiment [4] was inactive.
`Cc1cc(C)c(C)cc1C`: the result in experiment [2], in experiment [7], in experiment [3] and in experiment [4] was inactive.
As to `Nc1ccc(N)c(Cl)c1`, the outcome in experiment [2], in experiment [5] and in experiment [3] was inactive.
Regarding `CC(C)CCCC(C)CC=O` (stereo not given), the molecule was called inactive in experiment [2], in experiment [7], in experiment [5] and in experiment [3].
Regarding `C=CC(=O)OCCC(=O)O`, the molecule was classed as inactive in experiment [2], in experiment [6], in experiment [7] and in experiment [3].
As for `O=C(C=Cc1ccccc1)OCc1ccccc1`, the molecule was classed as inactive in experiment [2], in experiment [7], in experiment [5], in experiment [3] and in experiment [4].
For the molecule `c1ccc(CNCc2ccccc2)cc1`, the molecule was called inactive in experiment [1], in experiment [3] and in experiment [4].
On to `O=C(O)c1cc(Cl)cc([N+](=O)[O-])c1Cl`, for which the outcome in experiment [2], in experiment [6], in experiment [7], in experiment [3] and in experiment [4] was inactive.
Regarding `Cc1cc(=O)n(-c2ccccc2)n1C`, the result in experiment [6], in experiment [7], in experiment [5], in experiment [3] and in experiment [4] was inactive.
As to `CC(CC=O)CCCC(C)(C)O` (stereo not given), the call in experiment [2], in experiment [6], in experiment [7], in experiment [5], in experiment [3] and in experiment [4] was inactive.
For `CC(=O)Oc1ccc(C)cc1`, the outcome in experiment [7], in experiment [5] and in experiment [4] was inactive.
For `c1c[nH]cn1`, the call in experiment [2], in experiment [3] and in experiment [4] was inactive.
As to `CCCCOCCOC(=O)COc1nc(Cl)c(Cl)cc1Cl`, the outcome in experiment [7] and in experiment [3] was inactive.
Regarding `O=C(O)Cc1c(Cl)ccc(Cl)c1Cl`, the outcome in experiment [2], in experiment [7], in experiment [3] and in experiment [4] was inactive.
With `CC(C)=CC1CC(C)CCO1` (stereo not given), the outcome in experiment [2], in experiment [6] and in experiment [4] was inactive.
With `CCN(CCO)c1cccc(C)c1`, the molecule was called inactive in experiment [7], in experiment [5] and in experiment [3].
Regarding `CCCCCCCCCCOC(C)=O`, the molecule was called inactive in experiment [2], in experiment [6], in experiment [5], in experiment [3] and in experiment [4].
Consider `CCCCCCC1(C)CCC(=O)O1` (stereo not given), for which the call in experiment [2], in experiment [6], in experiment [7] and in experiment [4] was inactive.
Take `OC1OCCOC1O` (stereo not given): the outcome in experiment [7], in experiment [3] and in experiment [4] was inactive.
Turning to `NC(=O)OCC(COC(N)=O)c1ccccc1`, the molecule was called inactive in experiment [2], in experiment [6], in experiment [5], in experiment [3] and in experiment [4].
For `CCCCCCCCCCCCCOP(=O)(O)O`, the outcome in experiment [1], in experiment [3] and in experiment [4] was inactive.
Consider `CCC(C)(C)C1CCCCC1OC(C)=O` (stereo not given), for which the result in experiment [6], in experiment [7], in experiment [5], in experiment [3] and in experiment [4] was inactive.
In the case of `NCCCN1CCN(CCCN)CC1`, the outcome in experiment [7], in experiment [3] and in experiment [4] was inactive.
With `C=COCCCC`, the call in experiment [1], in experiment [3] and in experiment [4] was inactive.
In the case of `O=C(Cl)c1cc(C(=O)Cl)cc(C(=O)Cl)c1`, the outcome in experiment [6], in experiment [7], in experiment [3] and in experiment [4] was inactive.
Regarding `CCO[Si](C)(OCC)OCC`, the call in experiment [6], in experiment [3] and in experiment [4] was inactive.
Take `Clc1nc2ccccc2s1`: the molecule was called inactive in experiment [2], in experiment [6], in experiment [7], in experiment [5], in experiment [3] and in experiment [4].
Turning to `CC(CC=O)c1ccccc1` (stereo not given), the result in experiment [6], in experiment [5], in experiment [3] and in experiment [4] was inactive.
As for `Cc1cccc(N)n1`, the outcome in experiment [2], in experiment [3] and in experiment [4] was inactive.
For the molecule `O=S(=O)(Oc1ccc(Cl)cc1Cl)c1ccccc1`, the concentration at half-maximal activity (AC50) in experiment [5] is 35.4 µM (active). Besides, the molecule was called inactive in experiment [3] and in experiment [4].
In the case of `C=C(C)C(=O)OCC(C)C`, the molecule was classed as inactive in experiment [2], in experiment [5], in experiment [3] and in experiment [4].
Turning to `CCCC(=O)OCc1ccccc1`, the result in experiment [2], in experiment [7] and in experiment [4] was inactive.
For `CCOC(=O)[C@H](C)O`, the outcome in experiment [6], in experiment [7], in experiment [5], in experiment [3] and in experiment [4] was inactive.
With `CCCCCCOc1cc(C)c(O)c(C)c1C`, the molecule was called inactive in experiment [2], in experiment [5], in experiment [3] and in experiment [4].
With `CCOC(=O)c1ccccc1C(=C1C=C(Br)C(=O)C(Br)=C1)c1cc(Br)c(O)c(Br)c1`, the call in experiment [2], in experiment [6], in experiment [7] and in experiment [3] was inactive.
In the case of `O=C(c1ccccc1)C1CCC1`, the result in experiment [2], in experiment [6], in experiment [7] and in experiment [4] was inactive.
For the molecule `O=c1cc[nH]c(=S)[nH]1`, the molecule was called inactive in experiment [2], in experiment [6], in experiment [7], in experiment [3] and in experiment [4].
With `FC(F)=C(F)OC(F)(F)C(F)(F)C(F)(F)F`, the call in experiment [1], in experiment [5], in experiment [3] and in experiment [4] was inactive.
For the molecule `CCCC(C)CCC(C)=O` (stereo not given), the outcome in experiment [2], in experiment [6], in experiment [5] and in experiment [4] was inactive.
